Bioassay records (PubChem)
A selection: hits, their analogues and other compounds. The true share with any hit is near 12%.
AMA1 RON2 block: AMA1-RON2 (P. falciparum) interaction inhibition; AlphaScreen AMA1-biotinylated RON2 peptide binding; AID 720542; Potency, µM (titrated, usually from 58.2 µM), for inactives: at the top dose activity change, negative = inhibition, most hits filed as inhibitors; hit rate 0.2% among 360,000;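 note: 0% = vehicle wells and -100% = peptide control; nearly all actives have a fitted effect of over 45% in size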
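AMA1 (3D7) with his tag at 25 nM final met compounds first, then biotinylated RON2 peptide at 25 nM; detection used donor plus acceptor beads, 10 µg/mL apiece, read by AlphaScreen after 30 min at room temperature.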
HCV inhibitor: inhibitors of hepatitis C virus infection. Huh7.5.1 HCVcc-Cre infection, luciferase reporter, 44 h. Potency, µM (doses to about 41.8 µM), without a hit: top-dose activity change, negative = inhibition, actives largely listed as inhibitors. hit rate 3.4% among 340,000. AID 651820; note: % is set by controls: 0 for no effect and ±100 for the full control effect
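Whole-lifecycle infectious HCVcc-Cre system; cells 1,000/well, compound then virus (~0.5 moi) added 4 h after plating, 44 h culture. Luciferase read 15 sec following 15 min substrate incubation, room temp.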
NS1 function inh: blocks influenza NS1 protein function; Potency, µM (series often up to 46.1 µM), for inactives: at the top dose activity, positive = more growth; hit rate 0.4% among 270,000; calls by dose curve; note: actives are rising curves; nearly all actives have a fitted effect of over 50% in size
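OD600 was taken as the measure of yeast growth restored by compound in an NS1-expressing S. cerevisiae strain. Cells had been washed out of glucose medium and diluted 1:100 into galactose -URA medium, pH 6.0.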
Pf growth 48h: inhibits P. falciparum growth in the first generation, 48 h; Potency, µM (top dose mostly 28.7 µM), inactives show at the highest dose activity change, negative = inhibition, hits mostly inhibitors; hit rate 5.9% among 310,000; P. falciparum luciferase growth in erythrocytes, 48 h; AID 504832; note: % is set by controls: 0 for no effect and ±100 for the full control effect
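In quantitative HTS format, infected erythrocytes bearing luciferase-reporter parasites were treated for a single generation at 37 C. Luminescence after adding detection reagent served as the growth measure.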
Pf growth 96h: inhibits malaria parasite growth, 96 h. P. falciparum luciferase reporter growth, 96 h. Potency, µM (series often up to 28.7 µM), without a hit: top-dose activity change, negative = inhibition, most hits filed as inhibitors. hit rate 6.9% among 320,000; note: % is set by controls: 0 for no effect and ±100 for the full control effect
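Parasite growth measured via integrated firefly luciferase reporter in P. falciparum. Infected erythrocytes at 2% hematocrit, 0.05% parasitemia final were treated 96 hours at 37 C under 5% CO2, and luminescence was read.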
SARS PLpro yeast: inhibitors of SARS-CoV papain-like protease in yeast. S. cerevisiae expressing SARS-CoV PLpro, growth rescue. Potency, µM (highest dose often 32.9 µM), for the others: at the top dose activity, positive = growth rescue, hits mostly activators. hit rate 0.19% among 330,000; calls by dose curve; note: 0% is about no effect; nearly all actives have a fitted effect of over 55% in size
Active calls of the source: *; [ ] = another dose, or the depositor's remark. Unless noted, calls come from the whole dose curve; as a rule, active = well fitted curve in the direction sought with a large enough effect; inconclusive = small, poorly fitted or top-dose-only effect, or another doubt; inactive = no such curve, though single readings can be large; an effect the other way counts as inactive or inconclusive. Potency is the fitted concentration of half-maximal effect.

Results for CC(C)Cn1cc(C(=O)NCC2CCCO2)c2c3ccccc3n(C)c2c1=O (configuration not stated) ?
AMA1 RON2 block: 7%; HCV inhibitor: -14%; NS1 function inh: -5%; Pf growth 48h: 13µM*; Pf growth 96h: -41%; SARS PLpro yeast: -13%

How did COc1cccc(/C=N/Nc2ncnc3scc(-c4ccccc4)c23)c1O do in these assays?
AMA1 RON2 block: 23%; HCV inhibitor: inconclusive; NS1 function inh: -17%; Pf growth 48h: 2.9µM*; Pf growth 96h: 2.3µM*; SARS PLpro yeast: inconclusive

What do the screens show for `CCOC(=O)C1CCN(S(=O)(=O)c2ccc3c(c2)CC(=O)N3)CC1`?
AMA1 RON2 block: 1%; HCV inhibitor: 20%; NS1 function inh: 8%; Pf growth 48h: 12µM*; Pf growth 96h: 0%; SARS PLpro yeast: 3%

How did CC(=O)NCc1nnc2c3ccccc3c(-c3ccccc3)nn12 do in these assays?
AMA1 RON2 block: 0%; HCV inhibitor: 23%; NS1 function inh: 10%; Pf growth 48h: -32%[5.75 µM]; Pf growth 96h: 22%; SARS PLpro yeast: -1%

How did CCOC(=O)C1CCCN(C(=O)c2cc3nc(-c4cccc(OC)c4)cc(C(F)(F)F)n3n2)C1 (configuration not stated) do in these assays?
AMA1 RON2 block: 2%; HCV inhibitor: inconclusive; NS1 function inh: -37%; Pf growth 48h: 12µM*; SARS PLpro yeast: -4%

How did C=Cc1ccc(S(=O)(=O)O)cc1 do in these assays?
Pf growth 48h: -9%; Pf growth 96h: 1%

What do the screens show for `c1ccc2c(c1)Nc1ccncc1S2`?
AMA1 RON2 block: -3%; HCV inhibitor: inconclusive; NS1 function inh: 5%; Pf growth 48h: 15µM*; Pf growth 96h: inconclusive; SARS PLpro yeast: -3%

What do the screens show for `COc1ccccc1NC(=S)N/N=C1\CC(C)(C)Oc2ccc(O)cc21`?
AMA1 RON2 block: 90%; HCV inhibitor: 10µM*; Pf growth 48h: inconclusive; Pf growth 96h: 6%; SARS PLpro yeast: -1%

How did O=c1c2c(-c3ccccc3)csc2ncn1/N=C/c1cccc([N+](=O)[O-])c1O do in these assays?
AMA1 RON2 block: 20µM*; HCV inhibitor: -14%; Pf growth 48h: -5%; Pf growth 96h: 94%; SARS PLpro yeast: -21%

What do the screens show for `COc1ccccc1Nc1nnc(SCC(=O)c2cc(C)n(CC3CCCO3)c2C)s1` (configuration not stated)?
AMA1 RON2 block: -3%; HCV inhibitor: inconclusive; NS1 function inh: inconclusive; Pf growth 48h: 10µM*; Pf growth 96h: 4.7µM*; SARS PLpro yeast: 3%

How did CCOC(=O)/C(C#N)=C/Nc1ccccc1NS(=O)(=O)c1cccc(C(C)=O)c1 do in these assays?
AMA1 RON2 block: 75%; HCV inhibitor: 8%; Pf growth 48h: inconclusive; Pf growth 96h: inconclusive; SARS PLpro yeast: 1%

How did O=Cc1ccc(N2CCCC2)o1 do in these assays?
AMA1 RON2 block: 6%; HCV inhibitor: 0%; Pf growth 48h: 15%; Pf growth 96h: 17%; SARS PLpro yeast: 1%

What do the screens show for `O=C(Nc1ccc(Oc2cccc(C(F)(F)F)c2)nc1)c1ccccc1`?
AMA1 RON2 block: -15%; HCV inhibitor: inconclusive; NS1 function inh: -6%; Pf growth 48h: 10µM*; Pf growth 96h: 15µM*; SARS PLpro yeast: -1%

How did CC1c2ccsc2CCN1C(=O)NC(=O)c1ccc(Cl)cc1 (configuration not stated) do in these assays?
AMA1 RON2 block: 7%; HCV inhibitor: -20%; NS1 function inh: 2%; Pf growth 48h: -5%; Pf growth 96h: inconclusive; SARS PLpro yeast: 0%

What do the screens show for `CCOC(=O)c1ccccc1-n1c(C)cc(C2N=C(N)Nc3nc4ccccc4n32)c1C` (configuration not stated)?
AMA1 RON2 block: 36%; HCV inhibitor: -8%; NS1 function inh: 5%; Pf growth 96h: 1.7µM*; SARS PLpro yeast: -1%
